In PubChem BioAssay AID1347426 (Functional Genomics Laboratory (NCATS/FGL), 2020):
In all, about 31,000 sequences went through this assay and about 1,400 (4.5%) were called active. Only a selection was taken, and actives are over-represented in it overall. A number with no mark means an inactive call.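 The calls were made as follows: active = median seed-adjusted z-score above 1 or below -1; inactive = the rest.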

assay: Novel Modifiers of Survival Motor Neuron (SMN) Protein: Gene Identification via Genome-wide siRNA Screen; settings: HEK293T SMN2-luciferase reporter, siRNA knockdown, 72 h; actives lie on both sides;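 also: luminescence tracks full-length SMN protein made from the SMN2 reporter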
Outline: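 HEK293T cells stably expressing an SMN2 splicing/cDNA-luciferase reporter were reverse-transfected with a druggable-genome siRNA library and read by luminescence at 72 hours; hits defined by MAD score above 1.0 or below -1.0.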

Sequence | median seed-adjusted z-score
GGAGCACAAUAGAUCUGAATT against SEPX1 | -0.0545
GGAAGAAAGCGGGACUUUUTT against PPME1 | 0.342
GGAUCCCUAUGUUCGGAAATT against AP2B1 | -0.214
CAACGACAGCAGUCCCAUUTT against EGR1 | 0.0836
GCUCUAACCUCACUAAUCATT against ZNF256 | 0.00739
GUUUUUGUCCUAGCCCAUATT against OTUD7A | -0.53
GCAGUAGAAGUAUCCGGGATT against THSD4 | 0.0657
GGCUAUACAGGGUAGACAATT against PXDNL | -0.186
GUGACCAUCUUGGACAUUATT against CELSR1 | -0.466
CAGACAGUAUGUUCGAAGATT against PPAT | -1.51 (active)
GGAGUGUGAUCGACCCUCATT against KRTAP5-5 | -1.07 (active)
CAAACAAUAUGAGAGUGUUTT against IL7 | 0.253
GCAAAGCCCUGUCAAACAATT against NPM2 | 0.215
GGCCCUUGGCCUUACUAUGTT against ACSM2B | -0.0401
GGAUUGAAGAUACUACAAATT against THOC1 | -3.04 (active)
GCCCUCUGUUGGAUAUCUATT against AZIN1 | -1.14 (active)
GUCUGUCGCUACUACAAUATT against SLCO2B1 | 0.289
CGAGUUUGCUUGGUCAGAATT against SF3B1 | -3.65 (active)
GAAACAGUGCUAGAUAAAATT against SULT1C2 | 0
CAAGGACAAAUUUCCCGUUTT against HOXD8 | -0.883
CCACGUGAUAAAUCAAGAATT against PRPF4B | -2.29 (active)
AAUUUUCCUGUGAUAGAAATT against PATE1 | 1.21 (active)
CACCAGCGACGGGAUCUUATT against RHOBTB2 | -0.139
CGUGCACUAUAUUGCAGUUTT against PRMT2 | 0.0895
CAGUUACUAUAAAAACCGATT against ZNF711 | 0.254
CAACUGAUGAGUAUCUAGATT against MRCL3 | -0.00909
GGAUGGUGGCGUCCAAGAUTT against PSMB10 | 0.00939
GAUGAUAUCCUACUAGGCATT against CD302 | 0.0818
GGGAAGGUGUUACAGGCUATT against FAM62A | -0.34
CAAAUCCAGUGGUGGGUAATT against S100A6 | -0.264
